Measured values taken from a collection of fitness landscapes (doi:10.1038/s41467-024-54723-y).
Over roughly 18,000 sequences, “TetR repression strength (sort-seq, GFP reporter)” has its median near 0.23; the highest 2% begin near 0.68. The full list was thinned out, with the highest values kept by preference.

Target: TetR (class B, Tn10) (UniProt P04483)
Test: TetR repression strength (sort-seq, GFP reporter) (relative to tetO2 = 1); higher = stronger repression
Conditions: E. coli
In short: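 Repression strength was calculated by subtracting the read-weighted mean bin from the top bin index plus one and dividing by the unaltered operator's value. The plasmid library was low-copy in E. coli SIG10-MAX, with eight randomized operator positions between a constitutive promoter and sfGFP and constitutive TetR. Cultures grew 5 h at 37 °C in LB containing 50 µg/mL chloramphenicol before 10^6 cells were sorted by FACS into 13 fluorescence bins, each sequenced on Illumina. Three independent transformations were averaged for members having ≥30 reads in all replicates and a CV ≤0.5.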

Chain of TetR (class B, Tn10) (P04483 whole entry): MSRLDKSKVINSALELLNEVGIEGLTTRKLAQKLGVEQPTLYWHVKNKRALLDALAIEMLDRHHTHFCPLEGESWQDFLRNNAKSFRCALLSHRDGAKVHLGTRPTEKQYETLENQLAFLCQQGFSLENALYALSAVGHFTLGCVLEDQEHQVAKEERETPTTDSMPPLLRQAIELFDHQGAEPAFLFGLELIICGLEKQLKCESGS

Sequence | TetR repression strength
TCCCAGCTAGTGAGAGAGA | 0.36
TCCCCACGAGTAGTCGAGA | 0
TCCCTATGAGTACGAGAGA | 0.291
TCCCGGGGAGTTACAGAGA | 0.903
TCCCGGTAAGTAACGGAGA | 0.201
TCCCGCATAGTACGTGAGA | 0.273
TCCCGCTCAGTGATAGAGA | 0.742
TCCCAAGAAGTTGCGGAGA | 0.21
TCCCGTCGAGTTCCGGAGA | 0.977
TCCCATCCAGTCAAGGAGA | 0.595
TCCCGGTCAGTCTGTGAGA | 0.287
TCCCTTGCAGTTATAGAGA | 0.461
TCCCAGCTAGTGACGGAGA | 0.226
TCCCTCCTAGTCTCCGAGA | 0.394
TCCCTTGGAGTTGAGGAGA | 0.465
TCCCGGGCAGTGCCTGAGA | 0.283
TCCCCGAGAGTGAGGGAGA | 0.129
TCCCCTAAAGTGAAGGAGA | 0.721
TCCCGCTGAGTTTTTGAGA | 0.307
TCCCTATCAGTGATAGAGA | 1
TCCCTTCGAGTTCTCGAGA | 0.207
TCCCTGTCAGTTGGCGAGA | 0.874

Sequence | TetR repression strength
TCCCATGAAGTAAGGGAGA | 0.284
TCCCGTAGAGTCGATGAGA | 0.715
TCCCTGGTAGTGAGAGAGA | 0.326
TCCCTAGCAGTGATCGAGA | 0.659
TCCCTCGGAGTCTGAGAGA | 1.02
TCCCGAATAGTATCAGAGA | 0.207
TCCCTATCAGTGCTCGAGA | 0.993
TCCCTTGTAGTCTTGGAGA | 0.287
TCCCTTGTAGTCATGGAGA | 0.687
TCCCCCGAAGTTAAGGAGA | 0.155
TCCCAGTGAGTTGCCGAGA | 0.212
TCCCAATAAGTGAAAGAGA | 0.688
TCCCCGCGAGTAGGGGAGA | 0.245
TCCCATCCAGTGCTTGAGA | 0.267
TCCCAAGGAGTCGGCGAGA | 0.743
TCCCAAGCAGTGAAAGAGA | 0.367
TCCCGGTCAGTCTGCGAGA | 0.194
TCCCTCAGAGTGGACGAGA | 0.314
TCCCGGTAAGTCAAGGAGA | 0.397
TCCCGCGGAGTCACTGAGA | 0.415
TCCCGAGCAGTGGAGGAGA | 0.35
TCCCGACAAGTTATCGAGA | 0.226

Sequence | TetR repression strength
TCCCGAGAAGTCCATGAGA | 0.207
TCCCGGGGAGTTCGGGAGA | 0.307
TCCCAATCAGTGGCAGAGA | 0.433
TCCCGCCGAGTGGACGAGA | 0.514
TCCCGTTCAGTATGGGAGA | 0.106
TCCCGATTAGTCTTTGAGA | 0.0932
TCCCAGGAAGTGATTGAGA | 0.266
TCCCAGTCAGTTTGCGAGA | 0.167
TCCCAGCGAGTGACCGAGA | 0.694
TCCCGTACAGTTGATGAGA | 0.2
TCCCCAGTAGTGTAAGAGA | 0.139
TCCCAGGCAGTCGGCGAGA | 0.25
TCCCCTCTAGTACGTGAGA | 0.207
TCCCATGCAGTTGGGGAGA | 0.216
TCCCAGCAAGTATGCGAGA | 0.282
TCCCGGATAGTATCAGAGA | 0.893
TCCCAATGAGTGATAGAGA | 0.685
TCCCTCAGAGTGCTGGAGA | 0.475
TCCCTGCCAGTCTGCGAGA | 0.24
TCCCTGCGAGTGGAGGAGA | 1.08
